# Experimental data from PubChem BioAssay (NCI).
# About 79,000 compounds went through this panel and 15% of them were active in at least one assay; those are over-represented in the sample as a whole. Unmarked numbers belong to inactive results. Activity calls are given as the source filed them. Cut-off read from the data, not from the text of the source: active = growth inhibition above about 70%; inactive = the rest.
# Assays:
# [1] = NCI Yeast Anticancer Drug Screen. Data for the rad52 strain (AID 147);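 note: 0% = growth of vehicle-treated control cultures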; details: S. cerevisiae rad52 mutant growth inhibition, stronger effect = higher value
# Summary of the method: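 DNA repair-defective yeast; compound exposure; growth scored against vehicle controls.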
# [2] = NCI Yeast Anticancer Drug Screen. Data for the wt1 strain (AID 149);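 note: 0% = growth of vehicle-treated wt1 cultures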; details: S. cerevisiae wt1 strain (SPY 50644) growth inhibition, stronger effect = higher value
# Summary of the method: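 wt1 yeast, compound-treated; % growth inhibition vs vehicle control.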
# [3] = NCI Yeast Anticancer Drug Screen. Data for the rad50EPP+ strain (AID 151);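 note: 0% = growth of vehicle-treated control cultures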; details: S. cerevisiae rad50 mutant strain, stronger effect = higher value
# Summary of the method: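 rad50EPP+ yeast treated with test compounds. Readout: growth vs vehicle control.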
# [4] = NCI Yeast Anticancer Drug Screen. Data for the rad50 strain (AID 155);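 note: 0% = growth of vehicle-only cultures of the same strain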; details: S. cerevisiae rad50 strain growth inhibition, stronger effect = higher value
# Summary of the method: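 Genetically altered yeast (DNA repair pathway); compound treatment; growth inhibition vs vehicle ctrl.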
# [5] = NCI Yeast Anticancer Drug Screen. Data for the mec2-1 strain (AID 157); details: S. cerevisiae mec2-1 strain, stronger effect = higher value
# Summary of the method: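 Growth inhibition is read against vehicle-treated controls after compound exposure of the mec2-1 yeast strain, which is defective in DNA damage repair or cell cycle control.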
# [6] = NCI Yeast Anticancer Drug Screen. Data for the rad14 strain (AID 159);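 note: 0% = growth of vehicle-treated control cultures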; details: S. cerevisiae rad14 strain growth inhibition, stronger effect = higher value
# Summary of the method: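 Test compounds were applied to a repair-deficient yeast strain. Its growth was then compared with that of cultures given vehicle alone, and inhibition was expressed relative to those controls.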
# [7] = NCI Yeast Anticancer Drug Screen. Data for the sgs1 mgt1 strain (AID 161);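 note: 0% = growth of cultures given vehicle only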; details: S. cerevisiae sgs1 mgt1 strain, stronger effect = higher value
# Summary of the method: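 Yeast cells carrying a defined DNA-repair defect were exposed to test compounds. Growth inhibition was measured relative to vehicle-treated controls.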
# [8] = NCI Yeast Anticancer Drug Screen. Data for the CLN2oe strain (AID 163);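 note: 0% = growth of vehicle-only control cultures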; details: S. cerevisiae CLN2oe strain, stronger effect = higher value
# Summary of the method: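 Compound-treated yeast; growth vs vehicle ctrl = % inhibition. Genetically altered strain (cell-cycle control).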
# [9] = NCI Yeast Anticancer Drug Screen. Data for the cln2 rad14 strain (AID 165);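 note: 0% = growth equal to vehicle treated cultures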; details: S. cerevisiae cln2 rad14 strain, stronger effect = higher value
# Summary of the method: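 Growth inhibition, relative to vehicle-treated controls, is the read-out. The test organism is a yeast strain with defined genetic alterations, cln2 rad14.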
# [10] = NCI Yeast Anticancer Drug Screen. Data for the bub3 strain (AID 167); details: S. cerevisiae bub3 mutant strain, stronger effect = higher value
# Summary of the method: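 Yeast carrying a defined mutation is treated with each compound, and growth is compared with that of vehicle-exposed cells to give inhibition.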
# [11] = NCI Yeast Anticancer Drug Screen. Data for the wt2 strain (AID 169);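 note: 0% = growth of vehicle-treated yeast cultures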; details: S. cerevisiae wt2 strain growth inhibition, stronger effect = higher value
# Summary of the method: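 Compound exposure of yeast; growth compared with vehicle controls; inhibition reported.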
# [12] = NCI Yeast Anticancer Drug Screen. Data for the sgs1 strain (AID 173);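 note: 0% = growth of vehicle-only control cultures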; details: S. cerevisiae sgs1 mutant, stronger effect = higher value
# Summary of the method: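 Compounds applied to genetically altered yeast; growth compared with vehicle-treated cultures to give % inhibition.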
# [13] = NCI Yeast Anticancer Drug Screen. Data for the mlh1 rad18 strain (AID 175); details: S. cerevisiae mlh1 rad18 strain growth inhibition, stronger effect = higher value
# Summary of the method: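 Cells of a genetically altered yeast strain, deficient in DNA damage repair, were treated with compound. Their growth was then compared with that of vehicle-treated cultures to give inhibition.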
# [14] = NCI Yeast Anticancer Drug Screen. Data for the rad18 strain (AID 177); details: S. cerevisiae rad18 mutant growth inhibition, stronger effect = higher value
# Summary of the method: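 Compounds are applied to a repair-deficient yeast strain, and growth is compared with that of vehicle-treated cultures to give percent inhibition.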
# [15] = NCI Yeast Anticancer Drug Screen. Data for the mlh1 strain (AID 171);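 note: 0% = growth of vehicle-treated control cultures of the same strain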; details: S. cerevisiae mlh1 strain growth inhibition, stronger effect = higher value
# Summary of the method: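 Compounds are applied to a genetically altered yeast strain, and its growth is compared with that of vehicle-treated cultures to give percent inhibition.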
# [16] = at 5.0 µM (retest, dose inferred, filed as 0.5)
# [17] = at 50.0 µM (retest, dose inferred, filed as 5.0)
structure (smiles),measurement,setting,value
Nc1ccc2c(c1)sc1ccccc12,growth inhibition,[1]; at 1.2 µM,-3%
same,growth inhibition,[1]; at 3.7 µM,2%
same,growth inhibition,[1]; at 11.0 µM,3%
same,growth inhibition,[1]; at 33.0 µM,30%
same,growth inhibition,[1]; at 100.0 µM,99% (active)
same,growth inhibition,[2]; at 1.2 µM,-5%
same,growth inhibition,[2]; at 3.7 µM,-7%
same,growth inhibition,[2]; at 11.0 µM,-10%
same,growth inhibition,[2]; at 33.0 µM,-11%
same,growth inhibition,[2]; at 100.0 µM,99% (active)
same,growth inhibition,[3]; at 1.2 µM,1%
same,growth inhibition,[3]; at 3.7 µM,13%
same,growth inhibition,[3]; at 11.0 µM,38%
same,growth inhibition,[3]; at 33.0 µM,89% (active)
same,growth inhibition,[3]; at 100.0 µM,98% (active)
same,growth inhibition,[4]; at 1.2 µM,-20%
same,growth inhibition,[4]; at 3.7 µM,-1%
same,growth inhibition,[4]; [16],-153%
same,growth inhibition,[4]; at 11.0 µM,9%
same,growth inhibition,[4]; at 33.0 µM,46%
same,growth inhibition,[4]; [17],54%
same,growth inhibition,[4]; at 50.0 µM,85.4% (active)
same,growth inhibition,[4]; at 100.0 µM,99% (active)
same,growth inhibition,[5]; at 1.2 µM,1%
same,growth inhibition,[5]; at 3.7 µM,0%
same,growth inhibition,[5]; [16],-52%
same,growth inhibition,[5]; at 11.0 µM,-6%
same,growth inhibition,[5]; at 33.0 µM,4%
same,growth inhibition,[5]; [17],-24%
same,growth inhibition,[5]; at 50.0 µM,33%
same,growth inhibition,[5]; at 100.0 µM,99% (active)
same,growth inhibition,[6]; at 1.2 µM,-3%
same,growth inhibition,[6]; at 3.7 µM,-6%
same,growth inhibition,[6]; at 11.0 µM,-1%
same,growth inhibition,[6]; at 33.0 µM,15%
same,growth inhibition,[6]; at 100.0 µM,98% (active)
same,growth inhibition,[7]; [16],-68%
same,growth inhibition,[7]; [17],40%
same,growth inhibition,[7]; at 50.0 µM,63.1%
same,growth inhibition,[8]; at 1.2 µM,-2%
same,growth inhibition,[8]; at 3.7 µM,-5%
same,growth inhibition,[8]; at 11.0 µM,-3%
same,growth inhibition,[8]; at 33.0 µM,-5%
same,growth inhibition,[8]; at 100.0 µM,95% (active)
same,growth inhibition,[9]; [16],-60%
same,growth inhibition,[9]; [17],-50%
same,growth inhibition,[9]; at 50.0 µM,-13.4%
same,growth inhibition,[10]; at 1.2 µM,-6%
same,growth inhibition,[10]; at 3.7 µM,-4%
same,growth inhibition,[10]; [16],-59%
same,growth inhibition,[10]; at 11.0 µM,3%
same,growth inhibition,[10]; at 33.0 µM,18%
same,growth inhibition,[10]; [17],40%
same,growth inhibition,[10]; at 50.0 µM,92.5% (active)
same,growth inhibition,[10]; at 100.0 µM,99% (active)
same,growth inhibition,[11]; at 1.2 µM,-1%
same,growth inhibition,[11]; at 3.7 µM,-2%
same,growth inhibition,[11]; at 11.0 µM,-4%
same,growth inhibition,[11]; at 33.0 µM,0%
same,growth inhibition,[11]; at 100.0 µM,99% (active)
same,growth inhibition,[12]; at 1.2 µM,-1%
same,growth inhibition,[12]; at 3.7 µM,-1%
same,growth inhibition,[12]; at 11.0 µM,-2%
same,growth inhibition,[12]; at 33.0 µM,46%
same,growth inhibition,[12]; at 100.0 µM,99% (active)
same,growth inhibition,[13]; [16],-122%
same,growth inhibition,[13]; [17],38%
same,growth inhibition,[13]; at 50.0 µM,94.2% (active)
same,growth inhibition,[14]; at 1.2 µM,0%
same,growth inhibition,[14]; at 3.7 µM,6%
same,growth inhibition,[14]; at 11.0 µM,27%
same,growth inhibition,[14]; at 33.0 µM,56%
same,growth inhibition,[14]; at 100.0 µM,99% (active)
S=c1cn[nH]c2ccc(Br)cc12,growth inhibition,[1]; at 1.2 µM,-1%
same,growth inhibition,[1]; at 3.7 µM,8%
same,growth inhibition,[1]; at 11.0 µM,10%
same,growth inhibition,[1]; at 33.0 µM,52%
same,growth inhibition,[1]; at 100.0 µM,74% (active)
same,growth inhibition,[2]; at 1.2 µM,-5%
same,growth inhibition,[2]; at 3.7 µM,-6%
same,growth inhibition,[2]; at 11.0 µM,-11%
same,growth inhibition,[2]; at 33.0 µM,1%
same,growth inhibition,[2]; at 100.0 µM,43%
same,growth inhibition,[3]; at 1.2 µM,-2%
same,growth inhibition,[3]; at 3.7 µM,-1%
same,growth inhibition,[3]; at 11.0 µM,17%
same,growth inhibition,[3]; at 33.0 µM,70% (active)
same,growth inhibition,[3]; at 100.0 µM,83% (active)
same,growth inhibition,[5]; at 1.2 µM,2%
same,growth inhibition,[5]; at 3.7 µM,-3%
same,growth inhibition,[5]; [16],-53%
same,growth inhibition,[5]; at 11.0 µM,-6%
same,growth inhibition,[5]; at 33.0 µM,8%
same,growth inhibition,[5]; [17],-9%
same,growth inhibition,[5]; at 50.0 µM,56.3%
same,growth inhibition,[5]; at 100.0 µM,53%
same,growth inhibition,[6]; at 1.2 µM,2%
same,growth inhibition,[6]; at 3.7 µM,4%
same,growth inhibition,[6]; at 11.0 µM,5%
same,growth inhibition,[6]; at 33.0 µM,30%
same,growth inhibition,[6]; at 100.0 µM,62%
same,growth inhibition,[7]; [16],-58%
same,growth inhibition,[7]; [17],61%
same,growth inhibition,[7]; at 50.0 µM,68.9%
same,growth inhibition,[8]; at 1.2 µM,-4%
same,growth inhibition,[8]; at 3.7 µM,-4%
same,growth inhibition,[8]; at 11.0 µM,-5%
same,growth inhibition,[8]; at 33.0 µM,40%
same,growth inhibition,[8]; at 100.0 µM,76% (active)
same,growth inhibition,[9]; [16],-68%
same,growth inhibition,[9]; [17],-20%
same,growth inhibition,[9]; at 50.0 µM,35.9%
same,growth inhibition,[10]; at 1.2 µM,-12%
same,growth inhibition,[10]; at 3.7 µM,-9%
same,growth inhibition,[10]; [16],-79%
same,growth inhibition,[10]; at 11.0 µM,-12%
same,growth inhibition,[10]; at 33.0 µM,52%
same,growth inhibition,[10]; [17],60%
same,growth inhibition,[10]; at 50.0 µM,77% (active)
same,growth inhibition,[10]; at 100.0 µM,72% (active)
same,growth inhibition,[11]; at 1.2 µM,-4%
same,growth inhibition,[11]; at 3.7 µM,-3%
same,growth inhibition,[11]; at 11.0 µM,-5%
same,growth inhibition,[11]; at 33.0 µM,20%
same,growth inhibition,[11]; at 100.0 µM,40%
same,growth inhibition,[15]; at 1.2 µM,4%
same,growth inhibition,[15]; at 3.7 µM,-7%
same,growth inhibition,[15]; at 11.0 µM,-5%
same,growth inhibition,[15]; at 33.0 µM,46%
same,growth inhibition,[15]; at 100.0 µM,73% (active)
same,growth inhibition,[12]; at 1.2 µM,-2%
same,growth inhibition,[12]; at 3.7 µM,-6%
same,growth inhibition,[12]; at 11.0 µM,-5%
same,growth inhibition,[12]; at 33.0 µM,61%
same,growth inhibition,[12]; at 100.0 µM,85% (active)
same,growth inhibition,[13]; [16],-109%
same,growth inhibition,[13]; [17],75% (active)
same,growth inhibition,[13]; at 50.0 µM,85.6% (active)
same,growth inhibition,[14]; at 1.2 µM,0%
same,growth inhibition,[14]; at 3.7 µM,2%
same,growth inhibition,[14]; at 11.0 µM,26%
same,growth inhibition,[14]; at 33.0 µM,86% (active)
same,growth inhibition,[14]; at 100.0 µM,89% (active)
